Assay results taken from PubChem BioAssay (NCATS).
Inconclusive results are not listed. A call without a number means that no potency is given here. Activity calls are given as the source filed them. The call rests on the fitted dose curve; in most records, active means well fitted cell-killing curve with a large enough effect; inconclusive means small, poorly fitted or top-dose-only effect; inactive means flat fitted curve, though single readings scatter.

Test: Cell Viability - LYMP2-007 (AID 979);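 further: cells exposed to compound for 24 h before reading; nearly all actives have a fitted effect of over 60% in size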
Settings: LYMP2-007 lymphoblastoid cell viability; series mostly up to 92.2 µM
Text: NIH Chemical Genomics Center [NCGC]
NIH Molecular Libraries Screening Centers Network [MLSCN]
National Institutes of Environmental Health Sciences [NIEHS]
National Toxicology Program [NTP]
We have developed a 1536-well cell-based assay for quantitative high throughput screening (qHTS) against a number of cell lines to determine in vitro cytotoxicity of small molecules. This particular assay uses a human lymphoblastoid cell line (LYMP2-007) purchased from Coriell Institute for Medical Research.
NCGC Assay Protocol Summary:
The CellTiter-Glo luminescent cell viability assay (Promega) is a homogeneous method to measure the number of viable cells in culture. The end point readout of this assay is based on quantitation of intracellular ATP, an indicator of metabolic activity, using the luciferase reaction. Luciferase catalyzes the oxidation of beetle Luciferin to oxyluciferin and light in the presence of ATP. The luminescent signal is proportional to amount of ATP present.
Using the CellTiter-Glo luminescent cell viability assay, the amount of cellular ATP was measured in the lymphoblastoid cell line with complete culture medium following compound treatment for 24 hours. The assay was performed in opaque white Kalypsys 1536-well plates. In the screen, tetraoctylammonium bromide was used as positive control. Library compounds were measured for their ability to cause acute toxicity in the cell line, as reflected by a decrease in intracellular ATP levels, in a concentration-dependent manner. […] AC50 values were determined from concentration-response data modeled with the standard Hill equation.
qHTS protocol for CellTiter Glo lymphoblastoid cellular assay
[Step] [Parameter] [Value] [Description]
1. Reagent; 5 uL; 2500 lymphoblastoid cells/well
2. Time; 5 hr; 37 C incubation
4. Controls; 23 nL; Tetraoctylammonium bromide 6.4pM to 92 uM
5. Time; 24 hr; 37 C incubation
6. Reagent; 5 uL; CellTiter Glo reagent
7. Time; 30 min; Room Temperature
8. Detection; Luminescence; Viewlux plate reader
Keywords: cell viability, cytotoxicity, lymphoblastoid cell line, luminescence, NTPHTS, NTPHTS_NCGC, NIEHS, DSSTox, MLSMR, MLSCN, NIH Roadmap, qHTS, NCGC
Potency means the concentration at half of the fitted maximal effect.

Row | Compound | Potency
1 | CC(CCC(=O)O)(c1ccc(O)cc1)c1ccc(O)cc1 | inactive
2 | C/C=C/C=C/C=O | 39.8 µM (active)
3 | c1ccc2c(c1)ccc1ccccc12 | inactive
4 | CCCCC(CC)COP(=O)(OCC(CC)CCCC)OCC(CC)CCCC (stereo not given) | inactive
5 | CC(C)COC(=O)COc1cc(Cl)c(Cl)cc1Cl | inactive
6 | O=[N+]([O-])c1cc(N(CCO)CCO)ccc1NCCO | inactive
7 | CCCCNCC | inactive
8 | c1ccc(COCc2ccccc2)cc1 | inactive
9 | CCCCCCc1ccc(-c2ccc(C#N)cc2)cc1 | inactive
10 | CCCCCCN | inactive
11 | Brc1ccc(-c2ccccc2)cc1 | inactive
12 | C=C(C#N)C(=O)OCC | inactive
13 | O=c1[nH]ncc2ccccc12 | inactive
14 | NC(=O)Nc1nc2ccccc2[nH]1 | inactive
15 | Cc1c(N)cccc1Cl | inactive
16 | C1CCCNCC1 | inactive
17 | Oc1cc2c(cc1O)[C@H]1c3ccc(O)c(O)c3OC[C@@]1(O)C2 | 39.8 µM (active)
18 | Cc1cccnc1 | inactive
19 | C/C(Cl)=C/CCl | inactive
20 | CC(=O)CC(=O)Nc1ccccc1 | inactive

Row | Compound | Potency
21 | C=CC(C)(O)CCCC(C)CCCC(C)CCCC(C)C (stereo not given) | inactive
22 | CC(=O)c1ccc(Cl)c(Cl)c1Cl | inactive
23 | Cc1ccc(N)cc1[N+](=O)[O-] | inactive
24 | Cc1ccc(S(N)(=O)=O)cc1 | inactive
25 | C=CC(=O)CC | inactive
26 | C=C1CC[C@H](O)C/C1=C/C=C1\CCC[C@]2(C)[C@@H]([C@H](C)CCCC(C)C)CC[C@@H]12 | 50.1 µM (active)
27 | Cc1cc(=O)oc2cc(O)cc(O)c12 | inactive
28 | Cc1ccccc1OCC1CO1 (stereo not given) | inactive
29 | CCCCCCCCOc1ccc(C(=O)O)cc1 | inactive
30 | CC(=O)Nc1cccc(C)c1 | inactive
31 | Brc1cc(Oc2cc(Br)c(Br)c(Br)c2Br)c(Br)c(Br)c1Br | inactive
32 | O=C1c2ccccc2C(=O)C1(O)O | inactive
33 | Nc1ccc2c(c1)C(=O)c1ccccc1C2=O | inactive
34 | CCCC(=O)OC(=O)CCC | inactive
35 | c1ccc(SCCSc2ccccc2)cc1 | inactive
36 | O=[N+]([O-])c1cccc(I)c1 | inactive
37 | Nc1cnn([C@@H]2O[C@H](CO)[C@@H](O)[C@H]2O)c(=O)n1 | inactive
38 | CC(=O)OC1CC(C)OC(C)O1 (stereo not given) | inactive
39 | N=C1C=CC(=C(c2ccc(N)cc2)c2ccc(N)cc2)C=C1 | 7.94 µM (active)
40 | CCOC(=O)C1OC1c1ccccc1 (stereo not given) | inactive
